# Test results published in PubChem BioAssay (Tox21).
# Values joined by “and” are separate entries in the source; they are usually repeats but may differ in a detail not shown here. Equal entries are not always repeated. Inconclusive results are not listed. Where a call stands in place of a potency, no number is given. The source holds several records for some structures; these can differ, active in one and inactive in another. Active and inactive are the calls of the source. Unless noted, calls come from the whole dose curve; as a rule, active = well fitted curve in the direction sought with a large enough effect in the repeat runs; inconclusive = weak or mixed curves; inactive = no such curve, though single readings can be large; an effect the other way counts as inactive or inconclusive.
# Experiments:
# [1] = qHTS assay for small molecule agonists of the p53 signaling pathway (AID 651631; calls by dose curve; note: nearly all actives have a fitted effect of over 15% in size; note: potency is the fitted concentration of half-maximal effect)
# Summary of the method: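 Readout was fluorescence from the LiveBLAzer FRET substrate, applied for 2 h at room temperature after 16 h compound exposure at 37 °C. Cells were the p53RE-bla HCT-116 line, with beta-lactamase driven by p53 response elements.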
# [2] = qHTS assay for small molecules that induce genotoxicity in human embryonic kidney cells expressing luciferase-tagged ATAD5 (AID 651632); note: nearly all actives have a fitted effect of over 15% in size
# Summary of the method: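 Luminescence read-out: after 16 hr compound exposure at 37C, ATAD5-luciferase HEK293T cells received Amplite, 30 min RT, then CCD imaging. A rise in signal marks genotoxic stress.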
# [3] = qHTS assay for small molecule agonists of the p53 signaling pathway - cell viability (AID 651633; calls by dose curve; note: nearly all actives have a fitted effect of over 30% in size; note: potency is the fitted concentration of half-maximal effect)
# Summary of the method: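 Viability counter-read: CellTiter-Glo luminescence (30 min, room temperature) in the same p53RE-bla plates. These plates had been exposed to compounds for 16 h at 37 C.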
# [4] = qHTS assay for small molecules that induce genotoxicity in human embryonic kidney cells expressing luciferase-tagged ATAD5 - cell viability (AID 651634; calls by dose curve; note: nearly all actives have a fitted effect of over 25% in size)
# Summary of the method: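 HEK293T ATAD5-luc cells, 2,000/well; compound 15.5 hr, 37C/5% CO2; CellTiter-Fluor 30 min, 37C; fluorescence read.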
# [5] = qHTS assay for small molecule disruptors of the mitochondrial membrane potential - cell viability (AID 720634; calls by dose curve;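 note: human HepG2 liver cancer cells; nearly all actives have a fitted effect of over 20% in size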)
# Summary of the method: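 Luminescence from CellTiter-Glo (ATP content) gave viability in HepG2 cells, read in the same wells as the MMP dye assay after 1 hr compound exposure at 37 C.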
# [6] = qHTS assay to test for compound auto fluorescence at 590 nm (red) in HepG2 cells (AID 720674)
# Summary of the method: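 Red autofluorescence (Ex/Em 540/590 nm, Rose Bengal sodium equivalents) was measured in HepG2 cells, 2,000 per well in MEM plus 10% FBS, plated overnight at 37 C. Readings were taken 1 hr after adding 23 nL compound or DMSO, at 37 C and 5% CO2.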
# [7] = qHTS assay to test for compound auto fluorescence at 535 nm (green) in HepG2 cells (AID 720675)
# [8] = qHTS assay to test for compound auto fluorescence at 460 nm (blue) in HEK293 cells (AID 720678)
# Summary of the method: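 Measured: blue fluorescence (Ex 405/Em 460 nm) of compound-treated HEK293 cells, incubated overnight at 37C with 5% CO2 and scaled to triamterene equivalents.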
# [9] = qHTS assay to test for compound auto fluorescence at 590 nm (red) in HEK293 cells (AID 720679)
# Summary of the method: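 Using HEK293 cells at 2,000 per well, the screen added 23 nL of each compound after cell attachment and incubated overnight (37C, 5% CO2). The plate reader then captured red-label fluorescence, Ex/Em 540/590nm.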
# [10] = qHTS assay to test for compound auto fluorescence at 535 nm (green) in HEK293 cells (AID 720680)
# [11] = qHTS assay to test for compound auto fluorescence at 460 nm (blue) in HEK293 cell free culture (AID 720681)
# Summary of the method: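 Blue fluorescence (Ex 405/Em 460 nm, triamterene-equivalent) was read immediately after pin transfer of compound or DMSO into medium (DMEM, 10% FBS) without cells.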
# [12] = qHTS assay to test for compound auto fluorescence at 535 nm (green) in HEK293 cell free culture (AID 720682)
# Summary of the method: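 Compounds were pin-transferred into cell-free DMEM with 10% FBS, and green fluorescence was read at excitation 485 nm and emission 535 nm. Intensities were expressed as fluorescein-equivalent values.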
# [13] = qHTS assay to test for compound auto fluorescence at 590 nm (red) in HepG2 cell free culture (AID 720684)
# Summary of the method: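 Cell-free; medium MEM + 10% FBS; compound or DMSO added by pintool; read Ex 540/Em 590 nm; Rose Bengal sodium as red reference fluorophore.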
# [14] = qHTS assay to test for compound auto fluorescence at 460 nm (blue) in HepG2 cell free culture (AID 720685)
# Summary of the method: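 Cell-free plates of MEM plus 10% FBS received 23 nL compound or DMSO vehicle; blue-channel (405/460 nm) intensity scored against triamterene as reference fluorophore.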
# [15] = qHTS assay to test for compound auto fluorescence at 460 nm (blue) in HepG2 cells (AID 720687)
# Summary of the method: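 Blue-channel autofluorescence (Ex/Em 405/460 nm, triamterene-equivalent) was measured after 1 hr compound exposure at 37 C, 5% CO2. Cells were HepG2, plated overnight at 37 C in MEM plus 10% FBS.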
# [16] = qHTS assay to test for compound auto fluorescence at 590 nm (red) in HEK293 cell free culture (AID 720683)
# Summary of the method: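 Red-channel autofluorescence of compounds in culture medium (DMEM, 10% FBS), no cells, measured at 540/590 nm. Rose Bengal sodium is the reference fluorophore for equivalence.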
# [17] = qHTS assay to test for compound auto fluorescence at 535 nm (green) in HepG2 cell free culture (AID 720686)
# [18] = target: Glucocorticoid receptor (Homo sapiens) (UniProt P04150); experiment: qHTS assay to identify small molecule agonists of the glucocorticoid receptor (GR) signaling pathway (AID 720691; active = well fitted activation curve with a large enough effect in the signal ratio in the repeat runs, not every such curve was filed as active; the % refers to the signal ratio); conditions: GR-bla HeLa, beta-lactamase reporter ratio, 18 h; activation: at 62.4 µM (top of the series) unless noted
# Chain of Glucocorticoid receptor (Homo sapiens) (P04150 whole entry, looked up): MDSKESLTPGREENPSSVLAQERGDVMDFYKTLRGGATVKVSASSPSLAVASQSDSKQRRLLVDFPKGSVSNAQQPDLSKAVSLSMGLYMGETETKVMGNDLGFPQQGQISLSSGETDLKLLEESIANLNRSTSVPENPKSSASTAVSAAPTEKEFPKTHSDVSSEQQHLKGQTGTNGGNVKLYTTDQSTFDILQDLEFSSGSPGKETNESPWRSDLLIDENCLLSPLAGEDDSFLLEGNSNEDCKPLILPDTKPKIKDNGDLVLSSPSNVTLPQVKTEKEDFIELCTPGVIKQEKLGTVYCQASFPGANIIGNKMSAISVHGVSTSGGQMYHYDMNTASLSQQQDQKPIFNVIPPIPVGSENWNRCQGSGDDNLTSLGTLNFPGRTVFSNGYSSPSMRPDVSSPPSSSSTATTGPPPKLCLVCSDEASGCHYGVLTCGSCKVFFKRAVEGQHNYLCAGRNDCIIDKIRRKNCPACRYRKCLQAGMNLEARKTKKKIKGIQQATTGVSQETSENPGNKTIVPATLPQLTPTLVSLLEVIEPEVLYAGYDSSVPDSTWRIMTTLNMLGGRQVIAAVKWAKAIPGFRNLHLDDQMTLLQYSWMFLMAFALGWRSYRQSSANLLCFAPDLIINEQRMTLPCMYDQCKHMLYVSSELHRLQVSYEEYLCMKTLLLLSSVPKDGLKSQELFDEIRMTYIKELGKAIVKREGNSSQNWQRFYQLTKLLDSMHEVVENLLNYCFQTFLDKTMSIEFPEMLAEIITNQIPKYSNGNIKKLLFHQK
# Summary of the method: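 HeLa GR-bla reporter line; cells pre-incubated 4 h, compound in DMSO 18 h at 37 C; LiveBLAzer B/G FRET substrate 2 h RT; fluorescence intensity read-out.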
# [19] = target: Glucocorticoid receptor (Homo sapiens) (UniProt P04150); experiment: qHTS assay to identify small molecule antagonists of the glucocorticoid receptor (GR) signaling pathway (AID 720692; active = well fitted inhibition curve with a large enough effect in the signal ratio in the repeat runs, not every such curve was filed as active; the % refers to the signal ratio)
# Summary of the method: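 Read-out: beta-lactamase FRET substrate fluorescence, 2 h at room temperature, in HeLa cells stably carrying a GRE-driven bla reporter. Compounds were co-incubated with 5 nM dexamethasone agonist (final) for 18 h at 37 C.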
# [20] = qHTS assay for small molecule disruptors of the mitochondrial membrane potential (AID 720635); note: potency is the fitted concentration of half-maximal effect
# Summary of the method: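 Mitochondrial membrane potential tracked with Mito-MPS dye, red aggregates (ex 540/em 590 nm) against green monomers (ex 490/em 535 nm). Compound treatment 1 hr at 37C, dye 30 min in HepG2.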
compound,measurement,setting,value
CCCCCCCCCOS(=O)(=O)O,Potency,[1],inactive
same,Potency,[2],inactive
same,Potency,[3],inactive
same,Potency,[4],inactive
same,Potency,[5],inactive
same,Potency,[6],inactive
same,Potency,[7],inactive
same,outcome,[8],inactive
same,Potency,[9],inactive
same,outcome,[10],inactive
same,outcome,[11],inactive
same,outcome,[12],inactive
same,Potency,[13],inactive
same,outcome,[14],inactive
same,outcome,[15],inactive
O=C(O)c1ccccc1Cl,Potency,[1],inactive
same,Potency,[2],inactive
same,Potency,[3],inactive
same,Potency,[4],inactive
same,Potency,[5],inactive
same,Potency,[6],inactive
same,Potency,[7],inactive
same,outcome,[8],inactive
same,Potency,[9],inactive
same,outcome,[10],inactive
same,outcome,[11],inactive
same,outcome,[12],inactive
same,Potency,[16],inactive
same,Potency,[13],inactive
same,outcome,[14],inactive
same,outcome,[15],inactive
O=S(c1cc(Cl)cc(Cl)c1O)c1cc(Cl)cc(Cl)c1O,Potency,[1],8.41 µM (active)
same,Potency,[2],inactive
same,Potency,[3],3.35 µM (active)
same,Potency,[4],inactive
same,Potency,[6],inactive
same,Potency,[7],inactive
same,outcome,[8],inactive
same,Potency,[9],inactive
same,outcome,[10],inactive
same,outcome,[11],inactive
same,outcome,[12],inactive
same,Potency,[16],inactive
same,Potency,[13],inactive
same,outcome,[14],inactive
same,Potency,[17],inactive
same,Potency,[18],inactive
CN(C)C(=O)NC1(c2ccccc2)CCN(CC[C@@]2(c3ccc(F)c(F)c3)CN(C(=O)c3ccccc3)CCO2)CC1,Potency,[1],inactive
same,Potency,[2],inactive
same,Potency,[3],inactive
same,Potency,[4],inactive
same,Potency,[5],inactive
same,Potency,[6],inactive
same,Potency,[7],inactive
same,outcome,[8],inactive
same,Potency,[9],inactive
same,outcome,[10],inactive
same,outcome,[11],inactive
same,outcome,[12],inactive
same,Potency,[13],inactive
same,outcome,[14],inactive
same,Potency,[17],inactive
same,Potency,[19],inactive
CC(C)CC(=O)C1C(=O)c2ccccc2C1=O,Potency,[1],inactive
same,Potency,[2],inactive
same,Potency,[3],inactive
same,Potency,[4],inactive
same,Potency,[20],4.33 µM (active)
same,Potency,[6],inactive
same,Potency,[7],inactive
same,outcome,[8],inactive
same,Potency,[9],inactive
same,outcome,[10],inactive
same,outcome,[11],inactive
same,Potency,[16],inactive
same,Potency,[13],inactive
same,outcome,[14],inactive
same,Potency,[17],inactive
same,outcome,[15],inactive
C[C@@H](c1ncncc1F)C(O)(Cn1cncn1)c1ccc(F)cc1F (stereo not given in full),Potency,[1],inactive
same,Potency,[2],inactive
same,Potency,[3],inactive
same,Potency,[4],inactive
same,Potency,[5],inactive
same,Potency,[6],inactive
same,Potency,[7],inactive
same,outcome,[8],inactive
same,Potency,[9],inactive
same,outcome,[10],inactive
same,outcome,[11],inactive
same,outcome,[12],inactive
same,Potency,[16],inactive
same,Potency,[13],inactive
same,outcome,[14],inactive
same,Potency,[17],inactive
same,outcome,[15],inactive
same,Potency,[18],inactive
same,Potency,[19],inactive
CN(C)c1ccc(C(c2ccccc2)c2ccc(N(C)C)cc2)cc1,Potency,[1],inactive
same,Potency,[2],inactive
same,Potency,[3],inactive
same,Potency,[4],inactive
same,Potency,[6],inactive
same,Potency,[7],inactive
same,outcome,[8],inactive
same,Potency,[9],inactive
same,outcome,[10],inactive
same,outcome,[11],inactive
same,outcome,[12],inactive
same,Potency,[16],inactive
same,Potency,[13],inactive
same,outcome,[14],inactive
same,Potency,[17],inactive
same,outcome,[15],inactive
C=CC1CC2C=CC1C2 (stereo not given),Potency,[1],inactive
same,Potency,[2],inactive
same,Potency,[3],inactive
same,Potency,[4],inactive
same,Potency,[5],inactive
same,Potency,[6],inactive
same,Potency,[7],inactive
same,outcome,[8],inactive
same,Potency,[9],inactive
same,outcome,[10],inactive
same,outcome,[11],inactive
same,Potency,[16],inactive
same,Potency,[13],inactive
same,outcome,[14],inactive
same,outcome,[15],inactive
same,Potency,[18],inactive
same,Potency,[19],inactive
O=C(O)c1ccco1,Potency,[1],inactive
same,Potency,[2],inactive
same,Potency,[3],inactive
same,Potency,[5],inactive
same,Potency,[20],inactive
same,Potency,[6],inactive
same,Potency,[7],inactive
same,outcome,[8],inactive
same,Potency,[9],inactive
same,outcome,[10],inactive
same,outcome,[11],inactive
same,outcome,[12],inactive
same,Potency,[16],inactive
same,Potency,[13],inactive
same,outcome,[14],inactive
same,Potency,[17],inactive
O=[N+]([O-])c1cccc(S(=O)(=O)O)c1,Potency,[1],inactive
same,Potency,[2],inactive
same,Potency,[3],inactive
same,Potency,[4],inactive
same,Potency,[6],inactive
same,Potency,[7],inactive
same,outcome,[8],inactive
same,Potency,[9],inactive
same,outcome,[10],inactive
same,outcome,[11],inactive
same,Potency,[16],inactive
same,Potency,[13],inactive
same,outcome,[14],inactive
same,Potency,[17],inactive
same,outcome,[15],inactive
same,Potency,[18],inactive
same,Potency,[19],inactive
CC/C=C\CCOC(=O)CC,Potency,[1],inactive
same,Potency,[2],inactive
same,Potency,[3],inactive
same,Potency,[4],inactive
same,Potency,[5],inactive
same,Potency,[6],inactive
same,Potency,[7],inactive
same,outcome,[8],inactive
same,Potency,[9],inactive
same,outcome,[10],inactive
same,outcome,[11],inactive
same,outcome,[12],inactive
same,Potency,[16],inactive
same,Potency,[13],inactive
same,outcome,[14],inactive
same,outcome,[15],inactive
CCCCCC[C@@H](O)C/C=C\CCCCCCCC(=O)OC,Potency,[1],inactive
same,Potency,[2],inactive
same,Potency,[3],inactive
same,Potency,[4],inactive
same,Potency,[5],inactive
same,Potency,[7],inactive
same,Potency,[9],inactive
same,outcome,[11],inactive
same,outcome,[12],inactive
same,Potency,[16],inactive
same,Potency,[13],inactive
same,outcome,[14],inactive
same,Potency,[17],inactive
same,outcome,[15],inactive
CN1CCN(C(c2ccccc2)c2ccccc2)CC1,Potency,[1],inactive
same,Potency,[2],inactive
same,Potency,[3],inactive
same,Potency,[4],inactive
same,Potency,[5],inactive
same,"fluorescence, relative to Rose Bengal",[6],0.313% [at 18.6 µM] (inactive)
same,"fluorescence, % of fluorescein control",[7],-0.189% [at 18.6 µM] (inactive)
same,"fluorescence, % of triamterene",[8],-0.0167% [at 18.6 µM] (inactive)
same,"fluorescence, % of fluorescent control",[9],-0.0303% [at 18.6 µM] (inactive)
same,"fluorescence, % of fluorescein",[10],0.0022% [at 18.6 µM] (inactive)
same,"fluorescence, % of fluorescent control",[11],-0.0336% [at 18.6 µM] (inactive)
same,activity change,[12],0.0291% [at 18.6 µM] (inactive)
same,"fluorescence, % of fluorescent control",[16],0.0321% [at 18.6 µM] (inactive)
same,"fluorescence, % of Rose Bengal",[13],-0.0854% [at 18.6 µM] (inactive)
same,"fluorescence, % of fluorescent control",[14],-0.0233% [at 18.6 µM] (inactive)
same,"fluorescence, % of fluorescein control",[17],0.0024% [at 18.6 µM] (inactive)
same,Potency,[18],inactive
OCc1cc(C(O)CNCCCCCCOCCCCc2ccccc2)ccc1O (stereo not given),Potency,[1],inactive
same,Potency,[2],inactive
same,Potency,[3],inactive and 26.6 µM (active)
same,Potency,[4],inactive
same,Potency,[5],inactive
same,Potency,[6],inactive
same,Potency,[7],inactive
same,outcome,[8],inactive
same,Potency,[9],inactive
same,outcome,[10],inactive
same,outcome,[11],inactive
same,outcome,[12],inactive
same,Potency,[16],inactive
same,Potency,[13],inactive
same,outcome,[14],inactive
same,Potency,[17],inactive
same,outcome,[15],inactive
same,Potency,[18],inactive
same,Potency,[19],inactive
